Bioassay records from PubChem.
An excerpt weighted towards active compounds, which were near 9.4% of everything screened.
HTT cytoprotect = qHTS Multiplex Assay to Identify Dual Action Probes in a Cell Model of Huntington: Cytoprotection (ATP) | PC12 HTT-Q103 induced, cytoprotection, ATP luminescence, 40 h | hit rate 0.14% among 230,000 | AID 1471, 2008 | Potency, µM (series often up to 56.4 µM), without a hit: cytoprotection (ATP increase), actives largely listed as activators; note: potency is the fitted concentration of half-maximal effect; % of control where 0% means no effect; nearly all actives have a fitted effect of over 45% in size
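PC12 cells with ecdysone-inducible HTT exon 1 Q103-GFP, induced with 100 nM tebufenozide and co-treated with library compounds in a dose series (1536-well, 1500 cells/well). Cytoprotection read as ATP content by ATPlite luminescence.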
HPGD inh = qHTS Assay for Inhibitors of HPGD (15-Hydroxyprostaglandin Dehydrogenase) | 15-hydroxyprostaglandin dehydrogenase [NAD(+)] (Homo sapiens), P15428 | purified HPGD, NADH fluorescence kinetic, PGE2 substrate | Potency, µM, for the others: at the top dose activity change, negative = inhibition, most hits filed as inhibitors | hit rate 4.3% among 150,000; active = well fitted inhibition curve with a large enough effect, not every such curve was filed as active; inconclusive = small, poorly fitted or top-dose-only effect, or another doubt; inactive = no such curve, though single readings can be large or run the other way; note: potency is the fitted concentration of half-maximal effect; % is set by controls: 0 for no effect and ±100 for the full control effect
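NADH formation kinetics: reaction with 30 uM PGE2 and 1 mM NAD+ (final), 20 nM enzyme, Tris-HCl pH 8 with Tween 20, after 15 min compound preincubation at room temperature. Fluorescence change, last versus first of five reads.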
HttQ103 aggreg = qHTS Multiplex Assay to Identify Dual Action Probes in a Cell Model of Huntington: Aggregate Formation (GFP); Potency, µM (titrated, usually from 46.1 µM), without a hit: at the top dose activity change, negative = inhibition, most hits filed as inhibitors; PC12 HttQ103-GFP aggregates, Acumen cytometry, 40 h; AID 1688, 2009; hit rate 1.1% among 220,000; note: potency is the fitted concentration of half-maximal effect; % is set by controls: 0 for no effect and ±100 for the full control effect; nearly all actives have a fitted effect of over 60% in size
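Inducible Q103 Huntingtin exon 1–GFP PC12 line, 1500 cells/well in phenol red free DMEM with 5% equine and 5% calf serum. Tebufenozide 100 nM induced expression; compounds titrated; aggregates quantified by cytometry.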
IMPase inh = qHTS Assay for Identifying the Cell-Membrane Permeable IMPase Inhibitors; CHO-M1 cells, IP1 accumulation, HTRF TR-FRET ratio; 120,000 tested, under 10 active; Inositol monophosphatase 1 (Rattus norvegicus), P97697; inhibition (IP1 accumulation), % at 46.1 µM; active = well fitted curve in the direction sought with a large enough effect in the signal ratio, not every such curve was filed as active; inconclusive = small, poorly fitted or top-dose-only effect, or a change in a side signal; inactive = no such curve, though single readings can be large or run the other way; the % refers to the signal ratio;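 note: cells stimulated with carbachol in lithium chloride buffer; plate controls were DMSO basal wells for no effect and reference inhibitor wells for full effect; higher means more IMPase inhibition seen as more IP1 and lower FRET ratio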
Target sequence (P97697 whole entry, looked up): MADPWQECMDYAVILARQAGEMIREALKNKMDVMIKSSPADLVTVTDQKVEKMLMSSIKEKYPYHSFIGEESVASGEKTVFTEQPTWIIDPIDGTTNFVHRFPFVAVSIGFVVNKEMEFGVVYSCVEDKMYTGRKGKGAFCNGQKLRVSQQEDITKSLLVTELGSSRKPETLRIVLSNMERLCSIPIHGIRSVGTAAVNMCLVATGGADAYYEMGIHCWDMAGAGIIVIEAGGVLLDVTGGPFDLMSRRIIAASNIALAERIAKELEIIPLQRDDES
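Cellular IMPase inhibition is scored as a rise in cytosolic IP1, detected by competitive TR-FRET between d2-labelled IP1 and a europium anti-IP1 antibody. M1-expressing CHO cells were stimulated with carbachol for 30 min at 37C, with lithium (50 mM LiCl) present in the buffer.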
ALDH1A1 block = qHTS Assay for Inhibitors of Aldehyde Dehydrogenase 1 (ALDH1A1); Aldehyde dehydrogenase 1A1 (Homo sapiens), P00352; Purified ALDH1A1, NADH fluorescence, propionaldehyde substrate; Potency, µM (highest dose often 75.3 µM), inactives show top-dose activity, negative = inhibition, usual class: inhibitors; hit rate 7.3% among 220,000; AID 1030, 2008; active = well fitted inhibition curve with a large enough effect, not every such curve was filed as active; inconclusive = small, poorly fitted or top-dose-only effect, or another doubt; inactive = no such curve, though single readings can be large or run the other way;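 note: potency is the fitted concentration of half-maximal effect; plate controls were no enzyme wells and a reference inhibitor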
Target sequence (P00352 whole entry, looked up): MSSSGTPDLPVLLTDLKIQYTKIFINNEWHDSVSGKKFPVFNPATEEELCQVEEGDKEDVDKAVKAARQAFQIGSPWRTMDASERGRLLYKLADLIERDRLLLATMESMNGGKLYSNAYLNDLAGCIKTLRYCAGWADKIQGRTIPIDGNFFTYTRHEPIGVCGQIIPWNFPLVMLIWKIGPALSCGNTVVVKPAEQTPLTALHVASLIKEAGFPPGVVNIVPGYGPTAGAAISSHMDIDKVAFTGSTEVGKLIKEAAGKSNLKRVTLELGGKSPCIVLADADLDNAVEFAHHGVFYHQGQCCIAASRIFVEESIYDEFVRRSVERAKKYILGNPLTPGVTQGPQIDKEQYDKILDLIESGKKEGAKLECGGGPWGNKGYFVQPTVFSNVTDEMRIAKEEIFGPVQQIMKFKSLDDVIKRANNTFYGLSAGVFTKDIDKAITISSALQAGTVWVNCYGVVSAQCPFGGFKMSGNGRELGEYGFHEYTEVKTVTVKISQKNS
IMPase Li inh = qHTS Assay for Identifying the Cell-Membrane Permeable IMPase Inhibitors: Potentiation with Lithium | CHO-M1 cells, IP1 TR-FRET (IP-One), carbachol + lithium | Potency, µM (titrated, usually from 59.4 µM), for inactives: at the highest dose activity, negative = IMPase inhibition, most hits filed as inhibitors | hit rate 0.35% among 210,000;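 note: IP1 builds up when IMPase is blocked and the TR-FRET signal falls; potency is the fitted concentration of half-maximal effect; plate controls were basal vehicle for no effect and high inhibitor control for full effect; nearly all actives have a fitted effect of over 50% in size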
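CHO-M1, 2000 cells/well, 16–30 h culture; cpd + low Li+, 30 min 37C; lysis with d2-IP1/Eu-anti-IP1 Ab, 10 min RT; TR-FRET 665/620 ratio and 620 channel; AC50 via Hill.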
The depositor's hits bear a star; ? = inconclusive; . = no result given; [ ] = another dose, or the depositor's remark. Unless noted, calls come from the whole dose curve; as a rule, active = well fitted curve in the direction sought with a large enough effect; inconclusive = small, poorly fitted or top-dose-only effect, or another doubt; inactive = no such curve, though single readings can be large; an effect the other way counts as inactive or inconclusive.

SMILES	HTT cytoprotect	HPGD inh	HttQ103 aggreg	IMPase inh	ALDH1A1 block	IMPase Li inh
COC(=O)c1sc(NC(=O)c2cc3c(s2)CCCC3)nc1C	3.0%[0.074 µM]	-10.7%	-7.6%	-7.9	-13.6%	25.5%[38.3 µM]
CCCCC(=O)Nc1c(C)cc(C)cc1Cl	22.2%	35.5µM*	12.6%[9.22 µM]	-3.6	-8.9%	40.9%[38.3 µM]
Cc1nc2cnc(OCc3ccccc3)nc2n(CCc2ccccc2)c1=O	5.9%	.	.	.	?	18.5%
c1ccc(CN2COc3c(ccc4c5c(ccc34)CN(Cc3ccccc3)CO5)C2)cc1	11.5%[10 µM]	2.8%	.	.	-4.9%[13.5 µM]	-1.8%
CCc1c(C)nc(SCC(=O)Nc2ccc(Br)cc2)[nH]c1=O	-8.5%	14.1µM*	?	-7.5	3.9%	-8.4%[38.3 µM]
O=C(CCS(=O)(=O)c1cccc2nsnc12)N1CC(=O)N(CCc2ccccc2)C(=O)C1	9.3%[10 µM]	-21.9%	-14.7%	2.0	22.4µM*	10.0%
COc1ccc(C(=O)NC(=S)Nc2cc(C)ccn2)cc1[N+](=O)[O-]	0.2%[10 µM]	-9.3%	0.7%	.	0.316µM*	4.5%
COc1ccc(CCN2C(=O)C3C4CCC(C4=C(C)C)C3C2=O)cc1OC (configuration not stated)	11.9%[10 µM]	-7.4%	0.8%	.	12.6µM*	12.8%
O=C(NC1CCCC1)c1cnn2c(C(F)(F)F)cc(-c3ccc4c(c3)OCO4)nc12	-25.6%	-15.0%	5.6%	-11.0	-2.7%	?
COc1ccc(Cc2nnc(SCC(=O)N3CCc4ccccc4C3)o2)cc1	-11.6%	.	0.9%	9.7	12.6µM*	.
CC(=O)OCCNc1cc(SCc2ccco2)c2nonc2c1[N+](=O)[O-]	-0.2%[10 µM]	?	3.3%	14.4	?	18.0%
Cc1ccc(CNC(=O)c2sccc2-n2cccc2)cc1	3.8%[0.074 µM]	12.6µM*	2.9%	0.6	?	22.0%[38.3 µM]
Cc1nn(C)c(C)c1/C=C1/SC(=S)NC1=O	-55.3%	-28.6%	-21.6%	-5.4	?	22.7%[38.3 µM]
Cc1cc(C)n2nc(SCc3ncc(-c4ccccc4)o3)nc2n1	-36.2%	?	-29.8%	2.9	?	25.8%[38.3 µM]
CCOc1ccc(NC(=O)Cc2ccccc2)cc1	.	12.6µM*	17.3%	.	1.7%	-12.4%
C[N+]1(CCC(=O)c2ccccc2)CCCCC1	.	31.6µM*	14.3%	.	1.26µM*	-0.7%
NC(=O)SCC(=O)Nc1cccc(Cl)c1	-5.2%	-21.6%	11.8%	12.1	0.597µM*	25.5%[38.3 µM]
COc1ccc(S(=O)(=O)NCc2c(-c3ccccc3)noc2C)c(OC)c1	2.2%[10 µM]	.	2.2%[9.22 µM]	.	2.51µM*	.
CCC(C)C1NC(=O)C(CCNCS(=O)(=O)O)NC(=O)C(NC(=O)C(CCNCS(=O)(=O)O)NC(=O)C(NC(=O)C(CCNCS(=O)(=O)O)NC(=O)CCCCC(C)C)C(C)O)CCNC(=O)C(C(C)O)NC(=O)C(CCNCS(=O)(=O)O)NC(=O)C(CCNCS(=O)(=O)O)NC(=O)C(C(C)CC)NC1=O (configuration not stated)	-137.7%	-7.2%	-26.3%	.	6.2%	-3.2%
Fc1c(F)c(F)c(CSc2nc3ccccc3[nH]2)c(F)c1F	4.6%	-13.0%	-0.2%	-0.6	3.6%	-7.7%[38.3 µM]
c1cc(-c2nnc3sc(C4CCCCC4)nn23)ccn1	4.5%	-12.4%	12.6µM*	3.7	3.4%	0.3%[38.3 µM]
Clc1ccc2nncn2n1	7.5%	.	-1.9%	.	-5.0%	-14.5%
COc1cccc(C2C(C#N)=C(N)SC(c3ccccc3)C2[N+](=O)[O-])c1 (configuration not stated)	-7.6%	.	-10.7%[9.22 µM]	.	5.62µM*	21.3%
COc1ccc(C2C(C#N)=C(N)Nc3onc(C(C)(C)C)c32)c(OC)c1 (configuration not stated)	.	-5.8%	9.5%	.	12.5%	3.0%
COC(=O)C1=C(C(=O)OC)C(c2ccccc2O)c2sc(=O)[nH]c2S1 (configuration not stated)	10.9%[10 µM]	22.4µM*	25.7%	.	?	2.2%
SMILES	HTT cytoprotect	HPGD inh	HttQ103 aggreg	IMPase inh	ALDH1A1 block	IMPase Li inh
CCN1C(=O)c2ccc(C(=O)Nc3ncc(C)s3)cc2C1=O	-32.3%	.	5.8%	.	2.24µM*	-5.2%
C=Cc1ccccc1Cl	-19.3%	-7.1%	.	.	?	6.2%
Cc1nc(SCC(=O)Nc2ccc(Br)cc2)[nH]c(=O)c1Cc1ccccc1	.	.	.	-7.6	.	.
S=c1[nH]nc(Cc2cccc3ccccc23)o1	-7.3%[10 µM]	?	3.5%	.	10µM*	-0.5%
Cc1noc(C)c1C(=O)Nc1sc2c(c1C(N)=O)CCC2	24.0%	?	4.5%	-2.6	?	6.5%[38.3 µM]
Cc1ccsc1C(=O)NNC(=O)C1CCCCC1C(=O)O (configuration not stated)	-8.4%[10 µM]	-2.3%	3.0%	4.2[0.0738 µM]	22.4µM*	0.4%
Cc1cc2oc(=O)cc(CN3CCCc4ccccc43)c2cc1C	1.9%	-18.4%	-0.3%	0.4	25.1µM*	?
CN(C)S(=O)(=O)N1CCN(CC(O)COc2ccc3cc(Br)ccc3c2)CC1 (configuration not stated)	-31.9%[0.074 µM]	-13.9%	11.2µM*	4.2	-8.7%	-9.6%[38.3 µM]
COc1cc([C@@H]2Nc3c(F)cccc3[C@@H]3C=CC[C@@H]32)cc(Br)c1OC	.	.	.	4.5	.	.
O=C(O)c1ccc(OCc2ccccc2)c(Cl)c1	-10.1%[10 µM]	-6.6%	.	.	-2.6%[13.5 µM]	-2.9%
Clc1ccc([C@@H](c2ccccc2Cl)C(Cl)Cl)cc1	-9.3%[1.9 µM]	.	.	.	.	.
CC(=O)C1=C(C)NC(SCC(N)=O)=C(C#N)C1c1ccco1 (configuration not stated)	-9.8%	.	-3.6%	.	-11.5%	4.8%
COC(=O)[C@H](Cc1ccccc1)NC(=O)O[C@@H]1C(=O)c2ccc(OC)cc2O[C@H]1c1cccc(C(F)(F)F)c1	-14.5%	-14.8%	.	.	-1.1%	1.7%
O=C(CN1CCOCC1)Nc1nc2ccc(F)cc2s1	-11.0%	-8.7%	16.1%[9.22 µM]	-2.7	9.5%	14.8%[38.3 µM]
CCOC(=S)N/C(=N\S(C)(=O)=O)c1ccccc1	-5.3%[10 µM]	.	-6.0%[9.22 µM]	.	.	.
CCc1cc2c(nc1CC)CCN(CC/C(C)=N/O[C@@H]1O[C@H](COC(C)=O)[C@H](OC(C)=O)[C@H](OC(C)=O)[C@H]1OC(C)=O)C2	18.1%[10 µM]	.	.	.	16.9%[13.5 µM]	.
Cc1cc(C(=O)COc2ncnc3sccc23)c(C)n1C1CC1	-9.9%[10 µM]	-10.3%	?	2.0	20µM*	18.7%[38.3 µM]
Clc1ccc(C[n+]2cc(-c3ccccc3)n3c2CCCCC3)c(Cl)c1	-48.1%[10 µM]	.	11.2µM*	.	4.3%	26.0%
CC(=O)Nc1ccc(C(=O)OCC(=O)Nc2ccc(N3CCOCC3)cc2)cc1	-26.5%	.	-6.5%	.	17.8µM*	18.1%
C=CCc1cccc(/C=N/NC(=O)C(=O)Nc2ccc(C)cc2)c1O	.	.	.	.	1.8%	1.3%
O=C(Nc1ccc(N2CCCCC2)c(Cl)c1)c1cccnc1	-26.7%	-12.6%	-21.6%	-1.5	?	-4.0%[38.3 µM]
Clc1ccc(-c2nnc(CSc3nnc(-c4cccs4)o3)o2)cc1	7.7%	-11.9%	12.7%	-11.3	-4.5%	18.3%[38.3 µM]
